Results: PubChem BioAssay (EPA / NIEHS)
Values joined by “and” are separate entries in the source; they are usually repeats but may differ in a detail not shown here. Equal entries are not always repeated. Inconclusive results are not listed. Where a structure was tested more than once in an assay, its records may differ in their call. Active and inactive are the calls of the source. How the source made its calls: active means hit-call score of the fitted dose curve at least 0.9, where 1 is the maximum; inconclusive means response in the unintended direction; inactive means score below 0.9.

Legend:
[1] = ATG_XTT_Cytotoxicity: Cytotoxicity Assessment in the Attagene TRANS-FACTORIAL HepG2 Assay (AID 2283584);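 on AC50: XTT signal for cell number as viability in transfected HepG2 cells; cells exposed to compound for 24 h before reading; active means loss of viability signal versus DMSO baseline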
Summary of the method: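 24 h chemical exposure of reporter-transfected HepG2; XTT signal loss vs DMSO indicates cytotoxicity.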

[2] = TOX21_p53_BLA_p2_viability: Viability Assessment in the Tox21 HCT-116 p53 Agonism Beta-lactamase Assay, Phase 2 (AID 2283591);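 further: compound exposure lasted 16 h at 37 °C; actives lower the ATP signal meaning cytotoxicity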
Summary of the method: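 HCT-116 p53-bla cells (4000/well) rested 5 h at 37C, then received compounds in DMSO (217-fold dilution) for 16 h at 37C, 5% CO2. After the CCF4 read, CellTiter-Glo was added; ATP luminescence was read after 30 min at room temperature.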

[3] = target: Cellular tumor antigen p53 (Homo sapiens) (UniProt P04637); experiment: TOX21_p53_BLA_p2_ratio: Tox21 HCT-116 p53 Agonism Beta-lactamase Assay, Ratio, Phase 2 (AID 2283592)
Summary of the method: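 DMSO-normalized, positive-direction endpoint derived from the 460 nm/530 nm FRET ratio in HCT116 p53 beta-lactamase reporter cells exposed 16 h at 37C and loaded with CCF4-AM for 2 h.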

[4] = TOX21_p53_BLA_p3_viability: Viability Assessment in the Tox21 HCT-116 p53 Agonism Beta-lactamase Assay, Phase 3 (AID 2283593);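 further: cells exposed to compound for 16 h before reading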
Summary of the method: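 HCT-116 cells (4000/well) rested 5 h at 37C, then got DMSO compounds by pin tool (217-fold dilution) for 16 h at 37C, 5% CO2. After the bla read, CellTiter-Glo was added and luminescence read at 30 min, room temperature.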

[5] = target: Cellular tumor antigen p53 (Homo sapiens) (UniProt P04637); experiment: TOX21_p53_BLA_p3_ratio: Tox21 HCT-116 p53 Agonism Beta-lactamase Assay, Ratio, Phase 3 (AID 2283596)
Summary of the method: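 Cells were seeded at 4000/well, rested 5 h at 37C, then dosed with DMSO compound solutions (217-fold dilution) for 16 h. CCF4-AM substrate was loaded for 2 h at room temperature, and the 460/530 nm emission ratio was fitted for gain of signal versus DMSO.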

[6] = TOX21_p53_BLA_p4_viability: Viability Assessment in the Tox21 HCT-116 p53 Agonism Beta-lactamase Assay, Phase 4 (AID 2283597);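 further: hits lower the luminescence signal meaning cytotoxicity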
Summary of the method: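 In this multiplexed secondary endpoint, HCT116 cells (4000 per well, compound at 5 h, 16 h treatment) received CellTiter-Glo after the beta-lactamase read. Luminescence after 30 min RT reflects ATP, and falling signal marks cytotoxicity.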

[7] = TOX21_p53_BLA_p5_viability: Viability Assessment in the Tox21 HCT-116 p53 Agonism Beta-lactamase Assay, Phase 5 (AID 2283600)
Summary of the method: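 Here cell health was gauged by ATP levels in wells holding 4000 cells, each treated 16 h with DMSO-delivered compounds at 217-fold dilution; reduced luminescence marked toxicity.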

[8] = target: Cellular tumor antigen p53 (Homo sapiens) (UniProt P04637); experiment: TOX21_p53_BLA_p4_ratio: Tox21 HCT-116 p53 Agonism Beta-lactamase Assay, Ratio, Phase 4 (AID 2283601)
Summary of the method: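 HCT116 cells carrying an inducible beta-lactamase reporter were plated at 4000 cells/well, rested 5 h, then exposed to compounds in DMSO (217-fold dilution) for 16 h at 37C. CCF4-AM substrate was loaded 2 h at room temperature; 460/530 nm emission ratio scored gain-of-signal versus DMSO.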

[9] = target: Cellular tumor antigen p53 (Homo sapiens) (UniProt P04637); experiment: TOX21_p53_BLA_p5_ratio: Tox21 HCT-116 p53 Agonism Beta-lactamase Assay, Ratio, Phase 5 (AID 2283599)
Summary of the method: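 HCT-116 cells carrying a p53-inducible beta-lactamase reporter were seeded at 4000 cells/well and dosed after 5 h with compound in DMSO (217-fold dilution). After 16 h at 37C, CCF4-AM substrate was added for 2 h, and the 460/530 nm emission ratio was scored as gain-of-signal versus DMSO.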

Chain of Cellular tumor antigen p53 (Homo sapiens) (P04637 whole entry, looked up): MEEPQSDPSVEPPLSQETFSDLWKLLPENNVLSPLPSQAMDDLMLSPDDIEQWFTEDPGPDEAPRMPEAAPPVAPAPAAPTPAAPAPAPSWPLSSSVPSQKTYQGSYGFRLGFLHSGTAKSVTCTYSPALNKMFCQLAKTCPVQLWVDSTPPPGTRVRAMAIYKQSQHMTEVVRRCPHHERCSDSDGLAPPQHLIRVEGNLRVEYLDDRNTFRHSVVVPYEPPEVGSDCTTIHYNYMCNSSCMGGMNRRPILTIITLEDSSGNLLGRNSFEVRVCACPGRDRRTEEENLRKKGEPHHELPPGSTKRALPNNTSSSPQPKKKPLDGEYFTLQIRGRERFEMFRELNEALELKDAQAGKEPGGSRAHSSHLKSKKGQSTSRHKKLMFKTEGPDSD

Nc1cc(Cl)c(-c2cc(Cl)c(N)cc2Cl)cc1Cl
outcome [1]: inactive | AC50 [2]: 31.3 µM (active) and 40.9 µM (active) | AC50 [3]: 69 µM (active) and 81.7 µM (active) | AC50 [4]: 70.8 µM (active) and 63.8 µM (active) | AC50 [5]: 86.4 µM (active) and 84.5 µM (active) | AC50 [6]: 40.7 µM (active) and 29.6 µM (active) | AC50 [7]: 71.8 µM (active) and 61.9 µM (active) | AC50 [8]: 81.8 µM (active) and 57.1 µM (active)

COC(=O)CC(C(C)=O)C(=O)OC (configuration not stated)
outcome [1]: inactive | outcome [2]: inactive | outcome [4]: inactive | outcome [5]: inactive | outcome [7]: inactive | outcome [8]: inactive

CCCCCCCCCCCCCC[n+]1ccccc1
AC50 [1]: 28.3 µM (active) | outcome [2]: inactive | AC50 [3]: 4.85 µM (active) | outcome [4]: inactive | AC50 [5]: 14.1 µM (active) | AC50 [6]: 13.3 µM (active) | outcome [9]: inactive | outcome [7]: inactive | AC50 [8]: 21.6 µM (active)

Cc1ccc(S(=O)(=O)O)cc1
outcome [1]: inactive | outcome [2]: inactive | outcome [4]: inactive | outcome [6]: inactive | outcome [7]: inactive

CCCCCCCCC1CCC(=O)O1 (configuration not stated)
outcome [1]: inactive | outcome [2]: inactive | outcome [5]: inactive | outcome [9]: inactive | outcome [7]: inactive | outcome [8]: inactive

Oc1c(Cl)ccc(Cl)c1Cl
outcome [1]: inactive | outcome [2]: inactive | outcome [3]: inactive | outcome [4]: inactive | outcome [5]: inactive | outcome [6]: inactive | outcome [9]: inactive | outcome [7]: inactive | outcome [8]: inactive

CNNCc1ccc(C(=O)NC(C)C)cc1
outcome [1]: inactive | outcome [3]: inactive | outcome [4]: inactive | outcome [5]: inactive | outcome [6]: inactive | outcome [9]: inactive | outcome [7]: inactive | outcome [8]: inactive

CCCCCCCCCCCCCCCCCC[N+](C)(C)Cc1ccccc1
AC50 [1]: 29 µM (active) | AC50 [2]: 41.1 µM (active) | AC50 [3]: 74.3 µM (active) | AC50 [4]: 24.4 µM (active) | AC50 [5]: 60.6 µM (active) | AC50 [6]: 38.1 µM (active) | outcome [9]: inactive | AC50 [7]: 15 µM (active) | AC50 [8]: 69.6 µM (active)

CCCCCC(C)OC(=O)COc1ccc(Cl)c2cccnc12 (configuration not stated)
outcome [1]: inactive | outcome [3]: inactive | outcome [4]: inactive | outcome [5]: inactive | outcome [6]: inactive | outcome [7]: inactive

NC(=NCCCCCCN=C(N)/N=C(\N)Nc1ccc(Cl)cc1)/N=C(\N)Nc1ccc(Cl)cc1
AC50 [1]: 31.6 µM (active) | AC50 [3]: 59.8 µM (active) [middle of 4 runs] | outcome [3]: inactive | AC50 [5]: 72.6 µM (active) [middle of 4 runs] | outcome [5]: inactive | AC50 [8]: 71.4 µM (active) [middle of 5 runs]

CC=O
outcome [1]: inactive | AC50 [2]: 46.2 µM (active) | AC50 [3]: 3.17 µM (active) | AC50 [4]: 86.1 µM (active) | AC50 [5]: 2.37 µM (active) | AC50 [6]: 47.9 µM (active) | AC50 [7]: 74.4 µM (active) | AC50 [8]: 62.6 µM (active)

CCCCCCCCCC=CCC1CC(=O)OC1=O (configuration not stated)
outcome [1]: inactive | outcome [2]: inactive | outcome [3]: inactive | outcome [4]: inactive | outcome [5]: inactive | outcome [6]: inactive | outcome [9]: inactive | outcome [7]: inactive | outcome [8]: inactive

O=C(Nc1cccc([N+](=O)[O-])c1)c1cc2ccccc2cc1O
outcome [1]: inactive | outcome [2]: inactive | AC50 [3]: 1.17 µM (active) | outcome [4]: inactive | AC50 [5]: 1.1 µM (active) | AC50 [6]: 16.6 µM (active) | AC50 [9]: 4.65 µM (active) | outcome [7]: inactive | AC50 [8]: 11.6 µM (active)

COc1cc([N+](=O)[O-])ccc1N
outcome [1]: inactive | outcome [3]: inactive | outcome [4]: inactive

CC(C)(C)c1ccc(O)c(O)c1
outcome [1]: inactive | outcome [2]: inactive | outcome [3]: inactive | outcome [4]: inactive | outcome [5]: inactive | outcome [6]: inactive | outcome [9]: inactive | outcome [7]: inactive | outcome [8]: inactive

O=C1OC(=O)c2cc(-c3ccc4c(c3)C(=O)OC4=O)ccc21
outcome [1]: inactive | outcome [2]: inactive | outcome [3]: inactive | outcome [4]: inactive | outcome [5]: inactive | outcome [6]: inactive | outcome [7]: inactive | outcome [8]: inactive

CCCCCCc1ccc(N)cc1
outcome [1]: inactive | outcome [3]: inactive | outcome [4]: inactive | outcome [5]: inactive | outcome [6]: inactive | outcome [9]: inactive | outcome [7]: inactive | outcome [8]: inactive

C[C@]12CC[C@@H]3c4ccc(O)cc4CC[C@H]3[C@@H]1CC[C@@H]2OC(=O)CCC1CCCC1
outcome [1]: inactive | outcome [2]: inactive | outcome [3]: inactive | outcome [4]: inactive | outcome [5]: inactive | outcome [6]: inactive | outcome [7]: inactive | outcome [8]: inactive

Cc1cc(Cc2cc(C)cc(C(C)(C)C)c2O)c(O)c(C(C)(C)C)c1
AC50 [1]: 74.7 µM (active) | AC50 [3]: 27.1 µM (active) and 46 µM (active) | AC50 [4]: 19.1 µM (active) and 20.2 µM (active) | AC50 [5]: 44.8 µM (active) and 57.1 µM (active) | AC50 [6]: 12 µM (active) and 19.2 µM (active) | AC50 [9]: 33.6 µM (active) and 41.4 µM (active) | AC50 [7]: 17.7 µM (active) and 16.7 µM (active) | AC50 [8]: 24.2 µM (active) and 48.1 µM (active)
